# Whole data set: some 110,000 compounds, median “z-score” near -0.1, cut for the highest 2% near 2. Only a selection was taken, and the highest values are over-represented in it overall. Activity calls are given as the source filed them.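 How the source made its calls: active means z-score in the third read window above 3 or below -3; inactive means the rest.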
# Target: Metabotropic glutamate receptor 8 (Rattus norvegicus) (UniProt P70579)
# Assay: mGluR8 Gi/Go-coupled signaling modulation – cell-based, rat, thallium flux, HTS, primary screen (AID 488969)
# Conditions: HEK293 rat mGluR8, GIRK (G protein-gated inwardly rectifying potassium channel) thallium flux, FluoZin2; at 10 µM; stronger effect = higher value; submaximal glutamate (EC20) added with thallium
# Metabotropic glutamate receptor 8 (Rattus norvegicus), sequence (P70579 whole entry, looked up): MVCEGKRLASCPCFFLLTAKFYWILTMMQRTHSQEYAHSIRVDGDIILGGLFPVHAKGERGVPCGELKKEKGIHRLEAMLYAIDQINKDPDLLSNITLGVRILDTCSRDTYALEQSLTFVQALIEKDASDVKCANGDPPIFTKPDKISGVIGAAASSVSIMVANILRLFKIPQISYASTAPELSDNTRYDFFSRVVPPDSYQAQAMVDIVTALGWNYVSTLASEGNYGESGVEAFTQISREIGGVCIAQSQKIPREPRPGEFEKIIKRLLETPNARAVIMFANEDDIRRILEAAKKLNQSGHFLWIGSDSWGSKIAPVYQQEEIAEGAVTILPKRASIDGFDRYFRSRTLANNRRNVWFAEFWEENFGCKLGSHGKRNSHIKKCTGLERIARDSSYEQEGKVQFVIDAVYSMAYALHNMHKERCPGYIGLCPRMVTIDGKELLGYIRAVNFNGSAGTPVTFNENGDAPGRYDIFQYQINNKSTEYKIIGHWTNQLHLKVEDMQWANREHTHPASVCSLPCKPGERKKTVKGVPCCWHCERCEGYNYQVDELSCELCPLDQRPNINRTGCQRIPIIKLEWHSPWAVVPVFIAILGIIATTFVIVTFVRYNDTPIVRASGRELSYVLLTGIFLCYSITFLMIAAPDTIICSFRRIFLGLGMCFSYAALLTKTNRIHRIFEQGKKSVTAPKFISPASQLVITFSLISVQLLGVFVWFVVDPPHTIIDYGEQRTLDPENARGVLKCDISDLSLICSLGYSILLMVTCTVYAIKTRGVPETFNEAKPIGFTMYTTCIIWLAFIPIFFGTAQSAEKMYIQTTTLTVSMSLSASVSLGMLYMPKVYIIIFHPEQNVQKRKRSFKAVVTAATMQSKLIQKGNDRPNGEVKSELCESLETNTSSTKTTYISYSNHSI
row,SMILES,z-score
1,O=S(=O)(NCc1ccccc1)c1ccc(Cl)c(S(=O)(=O)NCc2ccccc2)c1,0.165
2,CCN(CC)CCNC(=O)c1c(C)oc2cc(Br)c(OC)cc12,-0.44
3,Cc1c(NC(=O)Cn2cnc3c(=O)n(C)c(=O)n(C)c32)cccc1-c1nc2ccccc2o1,0.183
4,CCC(c1nnnn1C(C)(C)C)N1CCN(C2CCCC2)CC1 (stereo not given),0.224
5,Cc1cc(C)nc(N2CCCC(C(=O)NCCc3cccc(F)c3)C2)n1 (stereo not given),-0.0417
6,Cc1cc(NC(=O)CSc2nc3ccccc3n2CC(=O)N2CCCCC2)no1,0.0584
7,Cc1cccc(C(C)(C)C)c1OCCOCCN1CCCC1,0.391
8,CC(=C1C(=O)c2ccccc2C1=O)N1CCN(Cc2ccccc2)CC1,-0.06
9,CCOc1ccc(NC(=O)NC23CC4CC(CC(C4)C2)C3)cc1,4.76 (active)
10,COc1ccc(C(=O)Nc2nc3ccc4nc(C)sc4c3s2)cc1,-0.0988
11,CC(C)C(c1nnnn1C1CCCC1)N(C)C1CCCCC1 (stereo not given),-0.559
12,O=C(NC1CCCc2ccccc21)C1CCN(S(=O)(=O)c2ccccc2F)CC1 (stereo not given),-0.424
13,CC(=C/C(=O)O)/C=C/c1cccs1,-0.429
14,COc1ccc2nc(NC(=O)CSc3nnc(N)s3)sc2c1,0.075
15,O=C(Nc1ccon1)c1cc(-c2ccccc2)nc2ccccc12,-1.67
16,Cc1cccc(NC(=O)Nc2ccc(C)c(C)c2)n1,-0.316
17,O=C(NC(=S)Nc1cccc(NC(=O)c2ccccc2)c1)c1cccc([N+](=O)[O-])c1,-0.0765
18,CCn1nc(C(=O)OCC(=O)c2ccc3c(c2)OCCO3)c2ccccc2c1=O,-0.721
19,Cc1cccc(NC(=S)NNC(=O)c2ccccc2Br)c1,0.847
20,COc1cc(CNC2CCCC2)cc(Cl)c1OCc1ccccc1Cl,0.0424
21,O=C(CN1CCN(CC(=O)Nc2ccccn2)CC1)Nc1ccccn1,-0.212
22,O=C(Cn1cccc1)N1CCN(c2ccc(F)cc2)CC1,-0.241
23,CCOC(=O)N1CCN(C(=O)CN(C2CCCCC2)S(=O)(=O)c2ccc(F)cc2)CC1,0.315
24,COc1ccc(CNC(=O)COC(=O)[C@H](Cc2c[nH]c3ccccc23)NC(=O)c2cccs2)cc1,0.0349

row,SMILES,z-score
1,CCOc1nc(-c2ccc(C)cc2)ccc1-c1noc(COC)n1,-0.156
2,CCN(CC)c1nc2ccccc2c(N)c1-c1ccccc1,0.0637
3,COc1ccc2nc(N=Nc3ccc(N(C)C)cc3)sc2c1,0.141
4,O=C(CS(=O)CC(=O)N(c1ccccc1)C(C(=O)NC1CCCCC1)c1ccco1)Nc1ccc(F)cc1 (stereo not given),-0.245
5,O=C(Nc1cccc(O)c1)c1cc(-c2ccco2)on1,-0.103
6,O=C(Cn1nnc(-c2ccccc2F)n1)Nc1cccc2ncccc12,2.27
7,Cc1cccc(CSc2cccc3cccnc23)c1,8.5 (active)
8,Cn1c(SCCOc2cccc(Cl)c2)nnc1-c1ccncc1,-0.17
9,O=C(Nc1cnc2ccccn2c1=O)c1ccc(F)cc1,-0.0283
10,CC(=C/c1ccccc1)/C=N/n1c(-c2ccco2)n[nH]c1=S,2.16
11,COc1ccc(NC(=O)CSc2nc3ccccc3c(=O)n2Cc2cccs2)c(OC)c1,0.00897
12,O=C(Nc1nnc(-c2ccc3c(c2)OCCO3)o1)c1ccc(Cc2ccccc2)cc1,-0.048
13,CO/N=C/NC(=O)c1c(OC)ccnc1Oc1cccc(C(F)(F)F)c1,0.0176
14,CN(C)c1nc(-c2ccccc2)nnc1C(F)(F)F,-0.148
15,Cn1c(SCC(=O)N2c3ccccc3CCc3ccccc32)nnc1-c1ccc(O)cc1,5.88 (active)
16,CCc1ccc2c(c1)c(N=NC1=NC(=O)CS1)c(O)n2C,2.09
17,CCN(CC)CCNC(=O)CS(=O)Cc1nc(-c2ccc(Cl)cc2)oc1C (stereo not given),2.41
18,CC(C)n1c(=S)[nH]c2ccccc2c1=O,9.16 (active)
19,CC(/C=N\NC(=O)c1cccnc1)c1ccccc1 (stereo not given),-0.201
20,CCOC(=O)c1cnc(-c2ccccc2)nc1Oc1ccc(Cl)cc1,-0.241
21,Cc1sc2nc(CN3CCCCC3)nc(Cl)c2c1C,-0.502
22,O=C(NC(=S)Nc1ccc(CN2CCOCC2)cc1)c1cccc([N+](=O)[O-])c1,2.19
23,COc1ccc(NC(=S)N/N=C2/CCCc3c(C)cc(C)cc32)cc1,0.0188
24,CCOC(=O)CN1C(=O)C(C)(C)Oc2ccc(C(=O)NC(C)(C)CC)cc21,0.0354

row,SMILES,z-score
1,CCOc1ccc(N2C(=O)/C(=C/c3cccs3)N(CC(=O)OC)C2=S)cc1,-0.17
2,CC(=O)Nc1nonc1-c1nc2ccccc2n1N(C(C)=O)C(C)=O,-2.35
3,CC1=C/C(=N\OS(=O)(=O)c2ccccc2)C=CC1=O,3
4,CCCCc1nnc(NC(=O)CCSc2ccccc2)s1,0.0449
5,Cc1ccc(C(=O)Nc2cccnc2)cc1S(=O)(=O)N1CCOCC1,0.265
6,Cc1ccc(S(=O)(=O)N(CCC(=O)O)Cc2ccc(Cl)cc2)cc1,-0.125
7,O=C(CSc1ncnc2ccccc12)N1CCN(c2ccccc2)CC1,-0.0217
8,COCCCNC(=S)N1CCN(C(=O)c2ccco2)CC1,-0.034
9,C=CCN(CC=C)S(=O)(=O)c1ccc(NC(=S)NC(=O)c2ccc(-c3ccccc3)cc2)cc1,-0.107
10,O=C(Nc1nc(-c2ccccc2)cs1)c1ccc(Br)o1,2.96
11,COC(=O)CSc1cnc2ccccc2n1,0.141
12,Cc1ccc(C(=O)NNc2nc3ccccc3nc2C(F)(F)F)cc1,5.19 (active)
13,Cc1cccc(N2C(=O)CC(Sc3nc(-c4ccccc4)c4cc(Cl)ccc4n3)C2=O)c1 (stereo not given),-0.887
14,Nc1nc(CSC(=S)N2CCN(c3ccccc3)CC2)nc(Nc2ccccc2)n1,0.00399
15,O=C(NC(=S)Nc1ccc(N2CCCCC2)c(Cl)c1)c1cccs1,8.72 (active)
16,O=C(NCc1ccccn1)C(F)(F)C(F)(F)C(=O)NCc1ccccn1,-0.509
17,CCC(=O)Nc1cccc(NC(=S)NC(=O)c2cccc(C)c2)c1,0.23
18,CCc1nnc(NC(=O)CCc2ccc(C)o2)s1,0.332
19,Cc1ccc(-c2n[nH]c(=S)n2/N=C/c2ccc(C)o2)cc1,-1.27
20,CCOc1cccc(OCCCCN2CCOCC2)c1,-0.982
21,COc1ccccc1S(=O)Cc1ccc(C(=O)NCc2ccccc2Cl)o1 (stereo not given),-0.228
22,O=C(NC1CC1)c1ccc2c3c(cccc13)CC2,-0.311
23,Cc1oncc1C(=S)Nc1ccccc1,12.4 (active)
24,Cc1ccc(-c2nn(CC(=O)Nc3ccc4c(c3)nc3n4CCOC3)c(=O)c3ccccc23)cc1,-0.236

row,SMILES,z-score
1,N#Cc1nc(COc2ccccc2)oc1N1CCN(c2cccc(Cl)c2)CC1,3.31 (active)
2,CCc1ccc(S(=O)(=O)Nc2c(C)nn(C)c2C)cc1,-0.343
3,COc1ccc(NC(=O)CC(c2ccc(F)cc2)c2ccc(OC)cc2)cc1 (stereo not given),-0.576
4,CC1(C)CC2CC(C)(CN2C(=S)NC(=O)c2ccccc2Cl)C1 (stereo not given),8.8 (active)
5,Cc1ccc(C(CCN)c2ccco2)cc1 (stereo not given),0.345
6,CCCCn1c(SCC(N)=O)nc2c(sc3ccccc32)c1=O,3.23 (active)
7,CC1=C(C(N)=O)C(c2cccnc2)n2nc(-c3cccc(Cl)c3)nc2N1 (stereo not given),0.192
8,CCc1nc(C)ccc1OC(=O)C12CC3CC(CC(C3)C1)C2,0.238
9,N#Cc1cc(Oc2cccnc2)c(Oc2cccnc2)cc1C#N,0.18
10,COc1ccc(CC(=O)NCCc2ccc(S(N)(=O)=O)cc2)cc1,0.445
11,CCCC(=O)O[C@@H]1C[C@@H](C)N(C(=O)c2ccccc2)c2ccc(C)cc21,-0.411
12,O=c1ccc2cc(S(=O)(=O)Nc3ccc(F)cc3)ccc2o1,-0.226
13,C=CCn1c(=S)[nH]c2ccc(Br)cc2c1=O,15 (active)
14,O=C(Nc1nnc(CSCc2ccc(F)cc2)s1)c1ccc([N+](=O)[O-])cc1,2.51
15,COCCCNCCCCOc1ccccc1-c1ccccc1,0.319
16,CC(C)(C)c1n[nH]c(=S)n(/N=C/c2cccs2)c1=O,0.25
17,Cc1nn(CC(=O)NCc2ccc(OC(C)C)cc2)c(=O)c2cc3occc3n12,-0.4
18,COc1ccccc1NC(=O)COc1ccccc1,0.137
19,Cc1ccc(NC(=O)N2C(=O)C3(OCCO3)c3ccccc32)cc1,-0.237
20,CCn1c(N)c(C(=O)NCc2ccco2)sc1=S,4.44 (active)
21,COc1ccc(NC(=O)c2ocnc2C)cc1OC,-0.369
22,CCc1ccc(/C=N/NC(=O)C(=O)NCCCN2CCOCC2)cc1,-0.174
23,CSCSC1=C(C#N)C(c2ccccc2Cl)C(C(C)=O)=C(C)N1 (stereo not given),-2.68
24,O=C(c1ccc(Cl)c([N+](=O)[O-])c1)N1CCN(c2ccccn2)CC1,-0.0404

row,SMILES,z-score
1,O=C(CCCCCn1c(=S)[nH]c2ccc(Br)cc2c1=O)NCC1CCCO1 (stereo not given),1.92
2,Cc1scc(C(=O)N/N=C/c2ccco2)c1C,-0.0599
3,Nc1ccc(Sc2cnn(-c3ccccc3)c(=O)c2Cl)cc1,-2.01
4,N#Cc1cc2c(nc1SCc1ccccc1)CCC2,0.359
5,O=C(NC1CS(=O)(=O)CC1NCc1ccccc1)c1ccccc1 (stereo not given),0.00939
6,CCCNC(=O)CS(=O)(=O)Cc1nc(-c2cccc(OC)c2)oc1C,0.16
7,CCn1c(=O)c(C(=O)NCCc2ccccc2)c(O)c2ccccc21,0.613
8,CCOC(=O)C1=C(CNCc2ccccc2Cl)NC(=O)NC1c1ccc2c(c1)OCO2 (stereo not given),0.278
9,COc1ccc(C(=O)N/C(=C\c2cccc3ccccc23)C(=O)NCCc2c[nH]c3ccccc23)cc1OC,-1.59
10,Cc1c([N+](=O)[O-])c([N+](=O)[O-])nn1CC(=O)N1CCCCC1,-0.199
11,Cc1c(NC(=O)CCC(=O)N2CCCCC2)c(=O)n(-c2ccccc2)n1C,-0.244
12,O=C(CN(C(=O)c1cccc([N+](=O)[O-])c1)C1CCCCC1)Nc1ccc(Cl)c([N+](=O)[O-])c1,-0.137
13,COC(=O)C(CC(C)C)NC(=O)c1ccc(F)cc1 (stereo not given),-0.19
14,COc1ccc(S(=O)(=O)N2CCOCC2)cc1NC(=O)c1ccccc1-c1ccc(C(F)(F)F)cc1,-0.207
15,Nc1nc(SCc2ccc([N+](=O)[O-])cc2)c2ncn(C3OC(CO)C(O)C3O)c2n1 (stereo not given),2.28
16,CCc1ccc(C2C(C#N)=C(N)C(C#N)(C#N)C3=CCC(C(C)(C)C)CC32)cc1 (stereo not given),-0.0406
17,CCC(=O)Nc1c(-c2ccc(OC)cc2)c(=O)c2ccccc2n1C,2.76
18,O=C(NC(=S)N1CCN(c2ccc(C(F)(F)F)cc2[N+](=O)[O-])CC1)c1cccs1,8.9 (active)
19,CC(=O)N1CCN(c2ccc(NCc3ccc(F)cc3)cc2)CC1,0.0515
20,COC(=O)CSC1=C(C#N)C(c2sccc2C)CC(=O)N1 (stereo not given),0.174
21,CN(C(=O)COC(=O)c1ccccc1SCC(=O)NC1CCCCCCC1)C1CCS(=O)(=O)C1 (stereo not given),-0.32
22,COc1ccc(NC2=Nc3cccc4cccc2c34)cc1OC,4.9 (active)
23,Cc1nonc1OCC(C)(COc1nonc1C)NC(=O)c1ccc(Cl)cc1,-0.0555
24,COC(=O)/C=C/C(=O)N1CCN(c2ccccc2)CC1,-0.0929

# From PubChem BioAssay AID488969 (Vanderbilt High Throughput Screening Facility, 2010)
